# High-throughput results deposited in PubChem by National Center for Advancing Translational Sciences (NCATS).
# gsp antag – gsp mutant antagonism; gsp-mutant cells, cAMP HTRF, 30 min; Potency, µM (titrated, usually from 76.9 µM), hits mostly inhibitors; 0.4% of 340,000 active; AID 624288; calls by dose curve; cell line not stated here;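 note: intracellular cAMP measured with PDE inhibitor Ro 20-1724 present during compound exposure; nearly all actives have a fitted effect of over 65% in size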
#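 Cells, 2000/well, grown 16–24 h in DMEM 10% FBS with 0.5 mg/ml G418, then compounds plus […] (300 uM addition stock), 30 min at 37C. cAMP read by HTRF (cAMP-d2 and anti-cAMP antibody-K in lysis buffer) after 30 min RT.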
# RXFP1 ag – activates the human relaxin receptor RXFP1; Q9HBX9; HEK293T-RXFP1 cAMP TR-FRET, 30 min; response scale: percent of porcine relaxin response, buffer zero; Potency, µM (top dose mostly 57.5 µM), actives largely listed as activators; 0.3% of 370,000 active; active = well fitted activation curve with a large enough effect; inconclusive = small, poorly fitted or top-dose-only effect; note: nearly all actives have a fitted effect of over 60% in size
# Target sequence (Q9HBX9 whole entry, looked up): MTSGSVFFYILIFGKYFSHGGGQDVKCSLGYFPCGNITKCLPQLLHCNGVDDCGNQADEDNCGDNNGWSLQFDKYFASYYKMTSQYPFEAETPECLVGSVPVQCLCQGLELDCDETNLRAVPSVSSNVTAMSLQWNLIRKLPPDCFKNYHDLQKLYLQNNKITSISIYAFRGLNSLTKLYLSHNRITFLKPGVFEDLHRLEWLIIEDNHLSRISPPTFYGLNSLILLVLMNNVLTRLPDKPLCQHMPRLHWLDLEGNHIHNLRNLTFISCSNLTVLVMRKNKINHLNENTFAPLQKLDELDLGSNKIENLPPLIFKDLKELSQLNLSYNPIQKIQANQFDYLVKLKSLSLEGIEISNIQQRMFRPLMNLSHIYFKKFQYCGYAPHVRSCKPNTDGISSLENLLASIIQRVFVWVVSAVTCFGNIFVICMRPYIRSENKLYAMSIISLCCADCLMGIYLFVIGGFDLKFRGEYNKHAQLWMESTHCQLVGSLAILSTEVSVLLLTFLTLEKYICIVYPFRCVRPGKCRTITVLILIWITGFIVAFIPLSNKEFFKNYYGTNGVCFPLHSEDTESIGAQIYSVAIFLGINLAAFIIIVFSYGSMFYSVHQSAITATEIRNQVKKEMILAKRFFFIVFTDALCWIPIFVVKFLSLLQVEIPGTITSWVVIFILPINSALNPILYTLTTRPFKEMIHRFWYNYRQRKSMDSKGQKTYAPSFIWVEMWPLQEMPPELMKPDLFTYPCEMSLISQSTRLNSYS
#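 HEK293T cells stably expressing RXFP1 were pretreated with the PDE4 inhibitor Ro 20174, exposed to compounds for 30 min at 37C, lysed, and cAMP was read by TR-FRET. Data normalized to buffer (basal) and 29 nM porcine relaxin (100%).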
# RXFP1 antagonist – antagonists of human relaxin receptor RXFP1 | Q9HBX9 | activity change, negative = inhibition, % at 57.5 µM | 0.59% of 350,000 active | AID 1259400 | HEK293-RXFP1, relaxin-stimulated cAMP HTRF, 30 min; hits give low values;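 active = activity change of -60% or lower, but not beyond a set lower limit; inconclusive = change between -60% and -40%, or beyond the set limit; inactive = change above -40%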
# gsp agonist – activates gsp, the McCune-Albright syndrome mutation. gsp mutant cells, cAMP HTRF, 30 min. Potency, µM (titrated, usually from 76.9 µM), actives largely listed as activators. 0.13% of 340,000 active; active = well fitted activation curve with a large enough effect; inconclusive = small, poorly fitted or top-dose-only effect, or another doubt; inactive = no such curve, though single readings can be large or run the other way; cell line not stated here;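 note: phosphodiesterase inhibitor Ro 20-1724 added with compounds to block cAMP breakdown; nearly all actives have a fitted effect of over 60% in size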
#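 Cells stably selected in G418 were plated at 2000/well, grown 16-24 hr, then given compounds in DMSO with the PDE inhibitor […] (300 uM solution added) for 30 min at 37C; cAMP was read by HTRF.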
# Numbers stand for hits; n = inactive; u = inconclusive; x = no result given; ! = a repeat was not active; [ ] = dose if it differs, or a comment. Compounds with a hit are over-represented: about 0.9% of the library has one in this group of screens.
SMILES,gsp antag,RXFP1 ag,RXFP1 antagonist,gsp agonist
CC1=CSC2=NC(=O)/C(=C/c3cccc(OC(=O)c4ccco4)c3)C(=N)N12,n,n,-80.0,n
CCc1cc2cc3c(cc2nc1SCC(=O)Nc1c[nH]c(=O)[nH]c1=O)OCO3,n,u,n,n
Cc1ccc(-c2nc3cc(N)ccc3o2)c(C)c1,n,n,n,31.6µM
COc1cc2ccccc2cc1C(=O)Nc1ccc(C)cc1,32µM,n,n,n
CC(C)NC(=O)/C(C#N)=C/c1ccc(N(C)C)o1,35.5µM,n,n,n[15.4 µM]
O=c1[nH]c2ccccc2n1CCCN1CCN(C(c2ccccc2)c2ccccc2)CC1,x,n,-75.3,x
O=C(CS(=O)(=O)c1nc(-c2ccc(Cl)cc2)cn1-c1ccccc1)Nc1cccc(Cl)c1,x,n,u,x
CCc1ccc(NC(=O)C2CCCN(S(=O)(=O)c3cnc[nH]3)C2)cc1 (configuration not stated),n,n,-116,n
Cn1sc(NC(=O)c2cccc(Cl)c2)nc1=O,28µM,n,n,n
CCOC(=O)c1cccc(NC(=O)[C@H](CSCc2ccccc2)N2Cc3ccccc3C2=O)c1,x,n,x,x
O=C1CC(Sc2nnc(-c3ccccc3O)o2)C(=O)N1c1ccccc1 (configuration not stated),n,n,n,n
COc1ccc(-c2csc3ncnc(N4CCN(Cc5ccccc5)CC4)c23)cc1,n,n,n,n[15.4 µM]
CC(=O)N1CCCC1c1nc2ccccc2n1Cc1cccc(Cl)c1 (configuration not stated),x,n,x,x
CN(C)c1ccc(/C=N/n2c(-c3ccccc3Br)n[nH]c2=S)cc1,u,n,-93.6,n
Cc1nnc(SCCn2c(N3CCC(Cc4ccccc4)CC3)nc3c2c(=O)[nH]c(=O)n3C)s1,n,n,n,n[15.4 µM]
CCOc1ccc(NC(=O)CN2C(=O)COc3ccc(S(=O)(=O)NC4CCCC4)cc32)cc1,x,n,n,x
COc1ccc(C(O)(C2CCCCC2)C(CN2CCOCC2)c2ccccc2)cc1 (configuration not stated),n,n,-90,n
CCc1ccc2c(c1)c(=O)c(C(=O)c1ccccc1)cn2CC(=O)Nc1ccc(C)c(Cl)c1,x,n,x,x
CCN1CCc2c(sc(NC(=O)c3ccc4ccccc4c3)c2C(N)=O)C1,x,n,x,x
O=C(COC(=O)COc1ccc(Cl)cc1)NCCNC(=O)COC(=O)COc1ccc(Cl)cc1,n,n,-72,n[15.4 µM]
CCOC(=O)C/C(C)=N\Nc1nc(-c2ccccc2)cs1,8.91µM,n,n,n[15.4 µM]
O=C(CCC(=O)N1Cc2ccccc2Oc2ncccc21)NCc1cccc(Cl)c1,x,n,n,x
N#Cc1ccc(CSc2nnc(-c3ccc(Br)cc3)o2)cc1,x,n,x,x
COc1ccc(NC(=O)c2cccc(OC(F)F)c2)cc1Cl,n,n,n,n
Cc1ccc(NC(=S)N(Cc2cccc(Br)c2)CC2CCC(C(=O)O)CC2)cc1 (configuration not stated),u,n,n,n
SMILES,gsp antag,RXFP1 ag,RXFP1 antagonist,gsp agonist
NC(=S)n1[nH]c(-c2ccc([N+](=O)[O-])cc2)c(N=Nc2ccccc2[N+](=O)[O-])c1=O,n,n,n,n
CC(C)c1ccc(NC(=O)c2ccc(F)c(S(=O)(=O)N3CCc4ccccc4C3)c2)cc1,x,n,n,x
Cc1cc(N/N=C/c2ccc(O)c(C)c2O)nc(-c2ccccc2O)n1,n,n,-72.2,u
CCOC(=O)c1sc(=NC(=O)c2ccc(Cl)s2)n(C)c1C,n,n,n,n[15.4 µM]
CC(C)c1ccc(NC(=O)C(Cc2ccccc2)n2cccc2)cc1 (configuration not stated),x,n,-70.9,x
COc1ccc(N2C(=O)CC(Sc3nnc(-c4ccccc4)o3)C2=O)cc1 (configuration not stated),n,n,n,28µM
COc1ccc2[nH]cc(CCNS(=O)(=O)c3ccc(C)cc3)c2c1,n,n,n,n
Cc1ccc(-n2c(=S)[nH]c3sc4c(c3c2=O)CCC4)cc1,n,12.6µM,n,n[15.4 µM]
N=c1oc2cc(O)ccc2cc1C(=O)Nc1ccc(Cl)cc1,39.8µM,n,n,u
CCN(CC)c1ccc(/C=C2\SC(=O)N(C(C)C)C2=O)o1,n,n,-82.5,n[15.4 µM]
Cn1nnnc1SCCCNCc1cc(Cl)ccc1OCc1ccccc1,x,n,n,x
NC(=O)c1ccc(N2CCN(c3ccc(O)cc3)CC2)c([N+](=O)[O-])c1,n,n,u,n[15.4 µM]
Cc1cc(C)n(-c2nc(Nc3ccccc3C(F)(F)F)nc(-n3nc(C)cc3C)n2)n1,28.2µM,n,u,n
Cn1c(=O)c([N+](=O)[O-])c(-n2ccnc2)c2ccccc21,u,n,-110.1,n[15.4 µM]
O=C(c1ccccc1)c1ccc2nc(-c3ccco3)c(-c3ccco3)nc2c1,n,n,-90,n[15.4 µM]
Cc1c(F)cc2c(=O)c(C(=O)O)cn3c2c1CCC3C (configuration not stated),x,x,n,x
COc1ccc(C)cc1NC(=O)COC(=O)c1c(C)nn(-c2ccccc2)c1C,40µM,n,n,n
Cc1ccsc1CCN1C(=O)N(c2ccccc2)C(=O)C1CC(=O)Nc1ccc(Cl)cc1 (configuration not stated),x,n,x,x
Cc1nc(SC(C)C(=O)NCC2CCCO2)c2cc(-c3ccccc3)sc2n1 (configuration not stated),n,n,-69,n[15.4 µM]
Cc1cccc(S(=O)(=O)C(C#N)c2nc3ccccc3nc2N2CC(C)OC(C)C2)c1 (configuration not stated),n,n,n,n
Cc1cc(C)cc(NC(=O)COC(=O)c2n[nH]c3ccccc23)c1,10µM,n,n,n[15.4 µM]
CCc1c(C(=O)Nc2ccccc2)c(C)[nH]c(=S)c1C#N,n,n,n,13µM
CCN=c1sc2ccccc2n1CC(O)COc1ccccc1 (configuration not stated),n[15.4 µM],n,-68,n
Cc1nn(-c2ccccc2)c(C)c1C(=O)OCC(=O)Nc1ccccc1F,n,n,n,n
Nc1ccc(N=Nc2ccccc2)c(N)n1,n,n,n,x
SMILES,gsp antag,RXFP1 ag,RXFP1 antagonist,gsp agonist
CCN(CC)S(=O)(=O)c1ccc(N(C)C)c(NC(=O)CSCc2c(C)noc2C)c1,n,n,n,n[15.4 µM]
Oc1cccc(C2c3[nH]c4ccccc4c3CCN2Cc2ccc3c(c2)CCO3)c1 (configuration not stated),n,n,-60.8,n[15.4 µM]
O=S(=O)(c1cccc2ccccc12)N1CCN(c2ccc(Cl)c(Cl)c2)CC1,x,n,x,x
S=c1nc(NCc2ccc3c(c2)OCO3)c2ccccc2[nH]1,u,n,n,n
O=C(c1ccc(CS(=O)Cc2ccc(Cl)cc2)o1)N1CCN(c2cccc(Cl)c2)CC1 (configuration not stated),31.6µM,n,n,n
C=CCn1c(SCC(=O)NC2CCCC2)nc2scc(-c3ccco3)c2c1=O,n,n,-62.3,n
O=S(=O)(O)OCC1OC(OC2(COS(=O)(=O)O)OC(COS(=O)(=O)O)C(OS(=O)(=O)O)C2OS(=O)(=O)O)C(OS(=O)(=O)O)C(OS(=O)(=O)O)C1OS(=O)(=O)O (configuration not stated),x,x,n,x
COc1ccc(NC(=O)COC(=O)Cc2c(F)cccc2Cl)cc1,45µM,n,n,u
CCOc1ccc(NC(=O)Cn2cnc3c(oc4ccccc43)c2=O)cc1,x,n,n,x
O=C(c1ccc(Oc2ccc([N+](=O)[O-])cc2Cl)cc1)N1CCCC1,11µM,n,n,n[15.4 µM]
Cc1ccc(C(=O)NCC(=O)OCCOc2ccccc2Cl)cc1,n,n,-84,n[15.4 µM]
